Measured values taken from PubChem BioAssay AID463173 (ICCB-Longwood Screening Facility, Harvard Medical School, 2010).
Hit rate of the full screen: of about 52,000 compounds, about 4,300 (8.3%) were called active. The entries come from a sample that favours actives as a whole. Values without a mark were called inactive. No stated cut-off is given here; in the data, active means survival mostly below about 52% (no sharp cut-off); inactive means mostly above about 56%.

system: DeltatarO mutant; experiment: S. aureus survival, RN4220 and DeltatarO strains – OD600, teichoic acid synthesis inhibitors, primary screen (AID 463173); settings: S. aureus RN4220 wild type/DeltatarO growth, OD600, 18 h, stronger effect = lower value, screened at 18.75 µg/mL (by protocol)

Row | Structure (SMILES) | survival
1 | CCC(C)NC(=O)CSc1nc2cc3c(cc2c(=O)n1CCCCCC(=O)NCc1ccc2c(c1)OCO2)OCO3 (configuration not stated) | 84%
2 | O=C(NC1CC(=O)N(c2cccc(F)c2)C1)c1ccc(S(=O)(=O)N2CCCC2)cc1 (configuration not stated) | 68%
3 | CCOC(=O)c1c(-c2ccc(OC)cc2)oc2ccc(OCc3ccc(C(=O)OC)cc3)cc12 | 48%
4 | CN1CCN(C2(CNC(=O)c3ccc([N+](=O)[O-])cc3)CCCCC2)CC1 | 102%
5 | CCOc1ccc(-n2c(-c3ccc(OC)cc3)cc3c2CC(C)(C)CC3=O)cc1 | 15% (active)
6 | CCN(CCCNC(=O)CN1N=C(c2ccccc2)CCC1=O)c1cccc(C)c1 | 124%
7 | CCOc1ccc(C2CC(=O)Nc3nc(SCc4ccccc4C)[nH]c(=O)c32)cc1OC (configuration not stated) | 103%
8 | COc1ccc(Nc2nc3ccccc3c3nnc(C)n23)cc1Cl | 48%
9 | COc1ccc(-c2nc3ccccc3n3c(-c4cccc(C)c4)c4c(=O)n(C)c(=O)n(C)c4c23)cc1 | 71%
10 | Cc1ccc(-n2ncc3c(NCCCN(C)C)ncnc32)cc1Cl | 95%
11 | O=C(Cn1c(-c2cccs2)cc2cc(Cl)ccc21)N1CCN(c2ccccc2)CC1 | 78%
12 | Cc1ccsc1CN(C(=O)COc1cccc(C)c1C)C1CCS(=O)(=O)C1 (configuration not stated) | 82%
13 | Cc1ccc(-n2ncc3c(NCCCn4ccnc4)ncnc32)cc1C | 84%
14 | CCc1ccc(NC(=O)CC2C(=O)N(c3cccc(OC)c3)C(=O)N2Cc2ccco2)cc1 (configuration not stated) | 25% (active)
15 | COc1ccc(NC(=O)Cn2nc(C)c3nn(-c4ccc(Cl)cc4)c(C)c3c2=O)cc1 | 85%
16 | CCOc1ccc(N2CC(c3nc4ccccc4n3Cc3cccc(Cl)c3)CC2=O)cc1 (configuration not stated) | 37% (active)
17 | CC(C(=O)Nc1ccccc1C(F)(F)F)n1nc(-c2ccccc2)c2c(c1=O)CCCC2 (configuration not stated) | 30% (active)
18 | Cc1cc(C)cc(NC2=CC(c3cccc(F)c3)N(c3cc(C)cc(C)c3)C2=O)c1 (configuration not stated) | 87%
19 | Cc1nnc(SCc2ccc(Cl)cc2)c2cc3occc3n12 | 28% (active)
20 | O=C(Oc1ccccc1)c1ccc(F)cc1 | 74%
21 | OC(c1ccccc1)c1nc2ccccc2n1Cc1c(F)cccc1Cl (configuration not stated) | 74%

Row | Structure (SMILES) | survival
22 | Cc1ccc(C(=O)Nc2ccc3oc(-c4ccc(C(C)(C)C)cc4)nc3c2)cc1 | 70%
23 | Cc1ccc(NC(=O)NC(C)c2c(-n3cccc3)sc(C)c2C)cc1F (configuration not stated) | 64%
24 | O=C(CSc1nnc(-c2ccccc2F)o1)N1CCc2ccccc21 | 100%
25 | Cc1cccc(-c2nc(SCC(=O)Nc3cccc(C(F)(F)F)c3)n3[nH]c(=O)cc3n2)c1 | 0% (active)
26 | Cc1ccc(NC(=O)c2cc3c(=O)[nH]c4ccccc4c3n2C)cc1F | 83%
27 | COc1ccc(-c2nc3ccccc3s2)cc1NC(=O)COc1ccc(C)cc1 | 129%
28 | CCOc1ccc(C2=NC(c3ccc(OC)cc3)=Nc3ccc(Cl)cc3N2)cc1 | 71%
29 | CCCC(=O)Oc1c(Sc2ccc(C)cc2)c(C)nn1-c1ccccc1 | 56%
30 | CC(C)(C)c1ccc(-c2ncccc2O)cc1 | 53%
31 | Cc1cc(C)c2c(-n3cccc3)c(C(=O)NCCc3ccccc3)sc2n1 | 90%
32 | Cc1ccc(/C=C/C(=O)Nc2ccc3nc(N4CCC(C)CC4)cc(C)c3c2)cc1 | 122%
33 | COc1ccc(/C=C/C(=O)Nc2ccc3nc(N4CCC(C)CC4)cc(C)c3c2)cc1OC | 51%
34 | Cc1cc2nc(-c3ccc(NC(=O)c4cc5ccccc5o4)cc3)oc2cc1C | 51%
35 | COc1cc(NC(=O)Cn2nc(C(F)(F)F)c3c2CCCC3)c(OC)cc1Cl | 78%
36 | Cc1ccc(Cl)cc1N1CCN(C(=O)c2c(C)oc3ncnc(N4CCCCC4)c23)CC1 | -4% (active)
37 | CC(=O)N1c2c(cc(Br)cc2S(=O)(=O)Nc2ccccc2C)CC1C (configuration not stated) | 68%
38 | Cc1c(Cl)cccc1NC(=O)Cn1cnc2nc3c(cc2c1=O)CCCC3 | 126%
39 | CCOc1ccccc1NC(=O)c1ccc2c(Cl)c3c(nc2c1)CCCC3 | 35% (active)
40 | CCCCCOC(=O)CSc1ncnc2sc3c(c12)CCC(C)C3 (configuration not stated) | -4% (active)
41 | COC(=O)c1c(NC(=O)CCCOc2ccccc2)sc2c1CCC(C)C2 (configuration not stated) | 2% (active)
42 | COc1ccc(CNC(=O)c2ccc3c(c2)N(C)C(=O)C2CCCCN32)cc1OC (configuration not stated) | 75%

Row | Structure (SMILES) | survival
43 | Cc1cccc(Cn2cc(S(=O)(=O)c3cccc(C)c3)c(=O)c3cc(F)c(N4CCOCC4)cc32)c1 | 76%
44 | Fc1ccc(-n2ncc3c(NCCC4=CCCCC4)ncnc32)cc1 | 83%
45 | c1ccc(-c2cc3ccsc3s2)cc1 | 99%
46 | Cc1cccc(C)c1NC(=O)CN(Cc1ccc(Br)cc1)S(=O)(=O)c1ccccc1 | 60%
47 | CCCCN(CCCC)C1=C(C(=O)c2ccccc2)N(CC)S(=O)(=O)c2ccccc21 | 60% (active)
48 | Cc1nn(C(C)C(=O)Nc2ccccc2C(F)(F)F)c(=O)c2c1sc1ccccc12 (configuration not stated) | 107%
49 | Cc1cc(C)c(Cn2c(=O)n(Cc3ccccc3)c(=O)c3c(C)c(C)sc32)c(C)c1 | 49%
50 | COc1cc(NC(=O)Cn2nc(C(F)(F)F)c3c2CCC3)cc(OC)c1OC | 130%
51 | Cn1c(=O)n(C)c2cc(N3CCOCC3)c(NS(=O)(=O)c3ccc(F)cc3)cc21 | 126%
52 | CCCCOc1ccccc1NC(=O)Cn1c(-c2cncs2)nc2ccccc21 | 49% (active)
53 | CCCC(=O)Nc1nc2c(s1)CC(C(C)(C)C)CC2 (configuration not stated) | 14% (active)
54 | Cc1ccc(-c2nc3sc(CCNC(=O)c4ccc(F)c(F)c4)c(C)n3n2)cc1 | 76%
55 | Cc1ccc(NC(=O)C2CCCN(S(=O)(=O)c3cccc4cccnc34)C2)cc1 (configuration not stated) | 102%
56 | O=C(OC(C(=O)NC1CCCC1)c1cccnc1)C1=Cc2ccccc2OC1 (configuration not stated) | 96%
57 | Cc1ccc(Cl)cc1-n1ncc2c(Nc3ccc4c(c3)OCCO4)ncnc21 | 82%
58 | CCCCN(C(=O)C1CCC1)c1nnc(-c2ccncc2)s1 | 96%
59 | Cc1ccc(OCCCC(=O)Nc2sc3c(c2C(N)=O)CCC(C)C3)cc1 (configuration not stated) | 159%
60 | COCCNC(=O)Cn1nc(N2CCN(c3ccccc3OC)CC2)ccc1=O | 94%
61 | Cc1ccc(C)c(NC(=O)c2ccc3c(c2)CCCN3S(C)(=O)=O)c1 | 81%
62 | CCOc1ccc(Nc2c(S(=O)(=O)c3ccccc3)cnc3ccc(F)cc23)cc1 | 92%
